Screen size: about 22,000 compounds; about 1,100 (5%) were called active. Only a selection was taken, and actives are over-represented in it overall. A number with no mark means an inactive call. Rule as the data show it: active = activity score above about 55%; inconclusive = no clear call, values can overlap the other calls; inactive = below that.

A short description of this experiment: T. cruzi growth inside host cells – cell-based, plate reader, single point, set 2, primary screen (AID 651903).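 Also: parasites and compound incubated about four days before reading; 0% = median of neutral control wells.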 The following applies: intracellular Trypanosoma cruzi in host cells, at 5.01 µM, hits give high values.
For `Cc1ccc(S(=O)(=O)Nc2cccc3c2O[C@H](CN(C)CC2CCCCC2)[C@H](C)CN([C@H](C)CO)C3=O)cc1`, the activity score (inhibition) is 2.35%.
The result for `Cc1ccc(S(=O)(=O)N(C)C[C@H]2OCCCC[C@@H](C)Oc3ccc(NS(C)(=O)=O)cc3C(=O)N([C@H](C)CO)C[C@@H]2C)cc1` reads 4.35%; that for `CC(C)NC(=O)Nc1ccc2c(c1)CC(=O)N([C@H](C)CO)C[C@@H](C)[C@@H](CN(C)Cc1ccc(C(=O)Nc3ccccc3N)cc1)O2`, 52.3%.
Take `C[C@@H]1CN([C@H](C)CO)C(=O)Cc2cc(N(C)C)ccc2O[C@@H]1CN(C)Cc1ccccc1`: the activity score (inhibition) is -5.53%.
Turning to `C[C@@H]1CN([C@@H](C)CO)C(=O)c2cc(NC(=O)c3ccncc3)ccc2O[C@@H]1CN(C)S(C)(=O)=O`, the activity score (inhibition) is -8.16%.
With `C[C@@H]1CCCCO[C@@H](CN(C)C(=O)Nc2ccccc2)[C@@H](C)CN([C@H](C)CO)C(=O)c2cc(NC(=O)Nc3ccc(F)cc3)ccc2O1`, the activity score (inhibition) is 7.86%.
As to `Cc1noc(C)c1NC(=O)Nc1ccc2c(c1)C(=O)N([C@@H](C)CO)C[C@H](C)[C@H](CN(C)CC1CCCCC1)O2`, the activity score (inhibition) is 7.21%.
As to `O=C(O)CCCCCCC(=O)NN=C1CCCCCC1`, the activity score (inhibition) was -26.3%.
The result for `C[C@@H]1CN([C@H](C)CO)C(=O)c2cc(NC(=O)Nc3ccc4c(c3)OCO4)ccc2O[C@@H]1CN(C)Cc1ccc(C(F)(F)F)cc1` reads 2.66%; that for `COc1ccc(NC(=O)Nc2ccc3c(c2)CC(=O)N([C@@H](C)CO)C[C@H](C)[C@@H](CN(C)CC2CCCCC2)O3)cc1`, -4.28%; that for `C[C@H](CO)N1C[C@H](C)[C@H](CN(C)C(=O)Nc2ccc(F)cc2)Oc2ccc(NC(=O)Cc3cn(C)c4ccccc34)cc2CC1=O`, -2.27%.
As to `COc1ccc(S(=O)(=O)N(C)C[C@H]2Oc3ccc(NS(=O)(=O)c4ccc(F)cc4)cc3C(=O)N([C@H](C)CO)C[C@H]2C)cc1`, the activity score (inhibition) is 6.09%.
The result for `Cc1ccc(S(=O)(=O)Nc2ccc3c(c2)C(=O)N([C@@H](C)CO)C[C@@H](C)[C@H](CN(C)Cc2ccc(C(F)(F)F)cc2)O3)cc1` reads 52.7%.
The result for `COc1ccc(S(=O)(=O)Nc2cccc3c2O[C@@H](CN(C)S(=O)(=O)c2ccc(F)cc2)[C@H](C)CN([C@H](C)CO)C3=O)cc1` reads -4.59%; that for `C[C@H](CO)N1C[C@H](C)[C@H](CN(C)Cc2ccccc2)Oc2ncc(-c3ccccc3)cc2C1=O`, -4.22%.
Under `C[C@H](CO)N1C[C@H](C)[C@H](CN(C)S(C)(=O)=O)Oc2c(NC(=O)Nc3cccc4ccccc34)cccc2C1=O` stands -17.4%; under `C[C@H]1CN([C@@H](C)CO)C(=O)Cc2cc(NC(=O)Nc3ccc4c(c3)OCO4)ccc2O[C@H]1CN(C)Cc1ccc(C(=O)Nc2ccccc2N)cc1`, 62.8% (active); under `Cc1ccc(S(=O)(=O)N(C)C[C@@H]2Oc3c(NC(=O)c4nc5ccccc5s4)cccc3C(=O)N([C@H](C)CO)C[C@@H]2C)cc1`, 81.1% (active).
Consider `C[C@@H]1CN([C@H](C)CO)C(=O)Cc2cc(NC(=O)CCCN(C)C)ccc2O[C@@H]1CN(C)Cc1ccc(Oc2ccccc2)cc1`, for which the activity score (inhibition) was -28.8%.
The result for `COc1ccc(CN(C)C[C@@H]2Oc3c(NC(=O)C4CC4)cccc3C(=O)N([C@@H](C)CO)C[C@H]2C)cc1` reads -27.5%; that for `Cc1ccc(S(=O)(=O)Nc2cccc3c2O[C@H](CN(C)C(=O)Nc2ccc(C(F)(F)F)cc2)[C@@H](C)CN([C@@H](C)CO)C3=O)cc1`, -14.4%.
With `Cc1noc(C)c1NC(=O)Nc1ccc2c(c1)CC(=O)N([C@@H](C)CO)C[C@@H](C)[C@@H](CN(C)Cc1ccc(Cl)c(Cl)c1)O2`, the activity score (inhibition) is 0.719%.
The result for `C[C@H](CO)N1C[C@H](C)[C@@H](CN(C)S(=O)(=O)c2ccc(F)cc2)Oc2ccc(NC(=O)CCC(F)(F)F)cc2C1=O` reads 4.98%.
With `CC(C)NC(=O)N(C)C[C@@H]1Oc2c(NC(=O)c3nc4ccccc4s3)cccc2C(=O)N([C@H](C)CO)C[C@H]1C`, the activity score (inhibition) was 47.9%.
In the case of `O=C(O)c1cccc(/C=N/NC(=O)c2cccc(C(=O)NO)c2)c1`, the activity score (inhibition) is -15.8%.
`C[C@H]1CN([C@@H](C)CO)C(=O)Cc2cc(NC(=O)Nc3ccccc3)ccc2O[C@H]1CN(C)Cc1ccncc1`: the activity score (inhibition) was 6.16%.
On to `CCCC(O)C#Cc1cnc2c(c1)C(=O)N([C@H](C)CO)C[C@H](C)[C@H](CN(C)Cc1ccc(F)cc1)O2` (some centres not stated), for which the activity score (inhibition) was 18.5%.
The result for `C[C@H](CO)N1C[C@H](C)[C@@H](CN(C)C)Oc2ccc(N(C)C)cc2C1=O` reads -14.7%; that for `C[C@H](CO)N1C[C@H](C)[C@H](CN(C)C(=O)Nc2ccc(F)cc2)Oc2ncc(-c3cc4ccccc4o3)cc2C1=O`, 78.2% (active); that for `C[C@H](CO)N1C[C@H](C)[C@H](CN(C)Cc2ccncc2)Oc2ccc(NS(=O)(=O)c3ccc(F)cc3)cc2CC1=O`, -4.01%.
Regarding `C[C@@H]1CCCCO[C@H](CN(C)C(=O)c2ccccc2)[C@@H](C)CN([C@H](C)CO)C(=O)c2cc(NC(=O)c3ccccc3)ccc2O1`, the activity score (inhibition) is -16.9%.
As to `C[C@@H]1CN([C@H](C)CO)C(=O)c2cc(NC(=O)Cn3cnnn3)ccc2O[C@@H]1CN(C)Cc1ccc(C(F)(F)F)cc1`, the activity score (inhibition) is -1.8%.
The result for `Cc1ccc(S(=O)(=O)N(C)C[C@H]2Oc3c(NC(=O)c4ccc(-c5nccs5)cc4)cccc3C(=O)N([C@H](C)CO)C[C@H]2C)cc1` reads 69.5% (active).
In the case of `CC(C)NC(=O)Nc1ccc2c(c1)C(=O)N([C@H](C)CO)C[C@H](C)[C@@H](CN(C)Cc1ccc(C(F)(F)F)cc1)OCCCC[C@@H](C)O2`, the activity score (inhibition) is -27.7%.
Regarding `COc1ccc(CN(C)C[C@H]2Oc3c(NC(=O)c4ccncc4)cccc3C(=O)N([C@H](C)CO)C[C@@H]2C)cc1`, the activity score (inhibition) is 80.9% (active).
Take `C[C@@H]1CN([C@@H](C)CO)C(=O)Cc2cc(NC(=O)Nc3ccccc3)ccc2O[C@@H]1CN(C)S(=O)(=O)c1ccc(F)cc1`: the activity score (inhibition) was 5.25%.
Consider `C[C@@H]1CN([C@@H](C)CO)C(=O)Cc2cc(NC(=O)C3CCCCC3)ccc2O[C@@H]1CN(C)CC1CCCCC1`, for which the activity score (inhibition) was -4.58%.
In the case of `Cc1ccc(S(=O)(=O)N(C)C[C@H]2Oc3ccc(NC(=O)Nc4cccc5ccccc45)cc3CC(=O)N([C@H](C)CO)C[C@H]2C)cc1`, the activity score (inhibition) is 60.6% (active).
The result for `COc1ccc(NC(=O)Nc2cccc3c2O[C@@H](CN(C)Cc2ccncc2)[C@H](C)CN([C@H](C)CO)C3=O)cc1` reads -7.67%; that for `C[C@@H]1CN([C@H](C)CO)C(=O)Cc2cc(NS(=O)(=O)c3ccc(F)cc3)ccc2O[C@@H]1CN(C)S(=O)(=O)c1ccc(F)cc1`, 47.1%.
Consider `C[C@H]1CN([C@@H](C)CO)C(=O)Cc2cc(NS(C)(=O)=O)ccc2O[C@@H]1CN(C)S(=O)(=O)c1ccc(Cl)cc1`, for which the activity score (inhibition) was 2.12%.
Consider `C[C@@H]1CN([C@H](C)CO)C(=O)Cc2cc(NC(=O)Nc3ccc(F)cc3)ccc2O[C@@H]1CN(C)Cc1ccc2c(c1)OCO2`, for which the activity score (inhibition) was 1.98%.
Turning to `C[C@@H]1CN([C@H](C)CO)C(=O)c2cccc(NC(=O)c3cnccn3)c2O[C@@H]1CN(C)Cc1ccc(C(=O)Nc2ccccc2N)cc1`, the activity score (inhibition) is 67.2% (active).
Under `Cc1ccc(S(=O)(=O)Nc2ccc3c(c2)CC(=O)N([C@@H](C)CO)C[C@@H](C)[C@@H](CN(C)S(=O)(=O)c2ccccc2)O3)cc1` stands 52%; under `C[C@@H]1CN([C@H](C)CO)C(=O)c2cc(NC(=O)Cc3cn(C)c4ccccc34)ccc2O[C@H]1CN(C)S(C)(=O)=O`, -9.14%; under `COc1ccc(S(=O)(=O)N(C)C[C@H]2Oc3ccc(NS(=O)(=O)c4c(C)noc4C)cc3CC(=O)N([C@@H](C)CO)C[C@H]2C)cc1`, -2.67%.
Under `C[C@@H]1CN([C@@H](C)CO)C(=O)c2cc(NC(=O)Nc3ccccc3)ccc2O[C@H]1CN(C)C(=O)Nc1ccc(F)cc1` stands -1.8%; under `C[C@H]1CN([C@@H](C)CO)C(=O)Cc2cc(NC(=O)Cc3ccccc3)ccc2O[C@H]1CN(C)S(=O)(=O)c1ccc(Cl)cc1`, 30.9%; under `C[C@H](CO)N1C[C@H](C)[C@H](CN(C)CC2CCCCC2)Oc2ccc(NC(=O)CCCCCC(=O)Nc3ccccc3N)cc2C1=O`, 0.222%.
On to `C[C@H](CO)N1C[C@H](C)[C@H](CN(C)Cc2ccc(C(F)(F)F)cc2)Oc2ccc(N(C)C)cc2CC1=O`, for which the activity score (inhibition) was 50.9%.
The result for `CC(C)NC(=O)Nc1ccc2c(c1)C(=O)N([C@H](C)CO)C[C@H](C)[C@H](CN(C)C(=O)Nc1ccc(C(F)(F)F)cc1)OCCCC[C@@H](C)O2` reads 56.9% (active); that for `C[C@@H]1CN([C@@H](C)CO)C(=O)c2cccc(NC(=O)c3ccc(-c4nccs4)cc3)c2O[C@H]1CN(C)Cc1ccc(Cl)c(Cl)c1`, 85.3% (active).
As for `C[C@@H]1CN([C@H](C)CO)C(=O)c2cc(NC(=O)Nc3ccc(C(F)(F)F)cc3)ccc2O[C@H]1CN(C)C(=O)Nc1ccccc1`, the activity score (inhibition) is 4.44%.
`CC(C)NC(=O)Nc1cccc2c1O[C@H](CN(C)CC1CCCCC1)[C@H](C)CN([C@H](C)CO)C2=O`: the activity score (inhibition) is -12%.
Take `C[C@H]1CN([C@@H](C)CO)C(=O)c2cccc(NC(=O)c3ccc(-c4nccs4)cc3)c2O[C@@H]1CN(C)C(=O)Nc1ccc(C(F)(F)F)cc1`: the activity score (inhibition) is -8.3%.
For `C[C@@H]1CN([C@@H](C)CO)C(=O)Cc2cc(NC(=O)Nc3ccc4c(c3)OCO4)ccc2O[C@@H]1CN(C)CC1CCCCC1`, the activity score (inhibition) was 78.2% (active).
The result for `C[C@@H]1CN([C@H](C)CO)C(=O)c2cccc(NC(=O)c3nc4ccccc4s3)c2O[C@H]1CN(C)S(=O)(=O)c1ccc(Cl)cc1` reads 67.6% (active); that for `C[C@@H]1CN([C@H](C)CO)C(=O)Cc2cc(NC(=O)Cc3ccccc3)ccc2O[C@H]1CN(C)Cc1ccc(Oc2ccccc2)cc1`, 42.5%; that for `C[C@@H]1CN([C@H](C)CO)C(=O)Cc2cc(NC(=O)Nc3cccc4ccccc34)ccc2O[C@@H]1CN(C)Cc1ccc(C(=O)O)cc1`, -16%.
With `C[C@@H]1CN([C@H](C)CO)C(=O)c2cccc(NC(=O)NC3CCCCC3)c2O[C@H]1CN(C)Cc1ccc(C(F)(F)F)cc1`, the activity score (inhibition) was 85.3% (active).
With `C[C@H]1CN([C@@H](C)CO)C(=O)CCCn2nncc2CO[C@@H]1CN(C)S(=O)(=O)c1ccccc1C#N`, the activity score (inhibition) is -9.5%.
The result for `Cc1cccc(CN(C)C[C@@H]2OCc3cn(nn3)CCCC(=O)N([C@@H](C)CO)C[C@H]2C)c1` reads -37.4%; that for `C[C@H](CO)N1C[C@H](C)[C@@H](CN(C)Cc2ccc(C(=O)Nc3ccccc3N)cc2)Oc2c(NC(=O)c3ccc(-c4nccs4)cc3)cccc2C1=O`, 64% (active); that for `C[C@@H]1CN([C@@H](C)CO)C(=O)c2cccc(NC(=O)CCCCCC(=O)Nc3ccccc3N)c2O[C@@H]1CN(C)CC1CCCCC1`, 17.2%.
Take `Cc1ccc(S(=O)(=O)Nc2ccc3c(c2)CC(=O)N([C@@H](C)CO)C[C@H](C)[C@H](CN(C)Cc2ccccc2)O3)cc1`: the activity score (inhibition) is 12.2%.

These data come from PubChem BioAssay AID651903 (Broad Institute, 2012).
